Results reported in PubChem BioAssay (Tox21).
Inconclusive results are not listed. A call without a number means that no potency is given here. Unmarked numbers belong to inactive results. Active and inactive are the calls of the source. The call rests on the fitted dose curve. Non-standard residues stand in square brackets, D forms with d. Residues, ends and D or L forms follow the SMILES beside them. pGlu = O=C1CC[C@@H](C(=O)O)N1

Biological target: Acetylcholinesterase (Homo sapiens) (UniProt P22303)
Assay: Acetylcholinesterase (AChE) small molecule antagonists: colormetric cell-based qHTS assay (AID 1347395); further: nearly all actives have a fitted effect of over 30% in size
Details: SH-SY5Y cells AChE activity, colorimetric (Ellman); series mostly up to 115 µM
Description: National Center for Advancing Translational Sciences [NCATS]
Division of Preclinical Innovation [DPI]
U.S. Environmental Protection Agency [EPA]
National Institutes of Environmental Health Sciences [NIEHS]
National Toxicology Program [NTP]
U.S. Food and Drug Administration [FDA]
Acetylcholinesterase (AChE) is the primary cholinesterase in the body that hydrolyzes a key neurotransmitter, acetylcholine. Inhibition of AChE activity can lead to neurotoxicity. The known inhibitors include organophosphorous pesticides (OP), chemical warfare agents, drugs, and various phytochemicals.
A homogenous cell-based assay using the Amplite Colormetric acetylcholinesterase assay kit (AAT Bioquest, Sunnyvale, CA) was used to evaluate the chemicals in the Tox21 10K library that inhibit AChE activity. The assay uses 5, 5-dithiobis-(2-nitrobenzoic acid) (DTNB) to quantify the thiocholine produced from the hydrolysis of acetylthiocholine by AChE from the SH-SY5Y cells.
Tox21 Assay Protocol Summary:
For the cell-based AChE assay, 2,000 SH-SY5Y cells in 4 uL/well were dispensed into black, clear-bottom 1536-well plates using a Multidrop Combi dispenser (Thermo Scientific, MA). The assay plates were incubated overnight at 37 C to allow cells to attach to the wells, followed by the transfer of 23 nL of compound or DMSO (vehicle control) by a Pintool Station (Wako Automation, CA). The plates were incubated for 30 min at 37 C and 5% CO2, followed by the addition of 4 uL of detection cocktail solution (DTNB, acetylthiocholine) into each well using a Flying Reagent Dispenser (Beckman Coulter, CA) and then 90 min incubation at 37 C.
Potency means the concentration at half of the fitted maximal effect.

Chain of Acetylcholinesterase (Homo sapiens) (P22303 whole entry, looked up): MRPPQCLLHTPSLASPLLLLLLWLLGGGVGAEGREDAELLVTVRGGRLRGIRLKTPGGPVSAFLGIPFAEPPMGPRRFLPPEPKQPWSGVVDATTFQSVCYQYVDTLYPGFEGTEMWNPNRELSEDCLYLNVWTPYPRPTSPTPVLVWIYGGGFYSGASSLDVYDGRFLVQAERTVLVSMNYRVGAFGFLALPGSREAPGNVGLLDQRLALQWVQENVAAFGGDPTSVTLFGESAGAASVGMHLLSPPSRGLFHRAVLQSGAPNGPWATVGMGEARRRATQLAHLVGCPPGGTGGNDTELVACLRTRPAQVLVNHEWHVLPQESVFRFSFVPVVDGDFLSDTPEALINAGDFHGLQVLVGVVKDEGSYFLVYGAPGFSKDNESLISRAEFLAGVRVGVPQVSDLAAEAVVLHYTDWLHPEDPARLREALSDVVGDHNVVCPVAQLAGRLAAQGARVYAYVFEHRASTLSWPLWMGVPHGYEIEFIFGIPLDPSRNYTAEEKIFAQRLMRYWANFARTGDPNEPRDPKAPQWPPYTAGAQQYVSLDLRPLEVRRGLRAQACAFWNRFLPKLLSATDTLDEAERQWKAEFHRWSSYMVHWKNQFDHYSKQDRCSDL

Question: For `OC1OC[C@@H](O)[C@H](O)[C@H]1O` (stereo not given in full), which Potency is on record?
Answer: Its Potency is “inactive”.

Question: Which Potency does the source give for `CCCCCCCCOCCC#N` here?
Answer: Its Potency is “inactive”.

Question: With `FC(F)(Cl)C(F)(Cl)Cl` as the compound, how does the Potency read?
Answer: The Potency was “inactive”.

Question: How did the Potency turn out when `C1CCC2OC2C1` (stereo not given) was run?
Answer: The Potency was “inactive”.

Question: Which Potency does the source give for `C[C@]12CCC(=O)C=C1CC[C@@H]1[C@@H]2CC[C@@]2(C)[C@H]1CC[C@]2(O)C(=O)CO` here?
Answer: The Potency was “inactive”.

Question: Which Potency does the source give for `C#CC(C)(CC)OC(=O)c1ccccc1C(=O)O` (stereo not given) here?
Answer: Its Potency is “inactive”.

Question: With `Cc1nnc(C(=O)NC(C)(C)c2nc(C(=O)NCc3ccc(F)cc3)c(O)c(=O)n2C)o1` as the compound, how does the Potency read?
Answer: Its Potency is “inactive”.

Question: Which Potency does the source give for `CC1=NC(C)OC1C` (stereo not given) here?
Answer: The Potency was “inactive”.

Question: How did the Potency turn out when `NC(=O)Cc1cccc(C(=O)c2ccccc2)c1N` was run?
Answer: Its Potency is “inactive”.

Question: Which Potency does the source give for `CO[Si](CCCOCC1CO1)(OC)OC` (stereo not given) here?
Answer: Its Potency is “inactive”.

Question: `CC(=O)OCCOC(C)=O` was tested. Which Potency did it give?
Answer: Its Potency is “inactive”.

Question: How did the Potency turn out when `C[CH2][Ge]([Cl])([CH2]C)[CH2]C` was run?
Answer: The Potency was “inactive”.

Question: How did the Potency turn out when `CCOC(=O)[C@H](O)[C@@H](O)C(=O)OCC` was run?
Answer: Its Potency is “inactive”.

Question: For `CCCCCC(C)N` (stereo not given), which Potency is on record?
Answer: The Potency was “inactive”.

Question: Which Potency does the source give for `CC[C@]12CCCN3CCc4c(n(c5ccccc45)C(=O)C1)[C@@H]32` here?
Answer: Its Potency is “inactive”.

Question: Which Potency does the source give for `CC(C)(C)c1cc(Cc2cc(C(C)(C)C)c(O)c(C(C)(C)C)c2)cc(C(C)(C)C)c1O` here?
Answer: Its Potency is “inactive”.

Question: Which Potency does the source give for `CC(=O)CC(C)=O` here?
Answer: The Potency was “inactive”.

Question: For `CNC(=O)Oc1cc(C)c(SC)c(C)c1`, which Potency is on record?
Answer: The Potency was 3.17 µM (active).

Question: With `O=[N+]([O-])c1cc(C2CCCCC2)c(O)c([N+](=O)[O-])c1` as the compound, how does the Potency read?
Answer: Its Potency is “inactive”.

Question: Which Potency does the source give for `Nc1cc(-c2ccncc2)c[nH]c1=O` here?
Answer: Its Potency is “inactive”.

Question: With `CO[C@@H]1[C@@H](OC)[C@H](C)[C@@](O)(CC(=O)O)O[C@H]1[C@H](C)[C@H]1O[C@@]2(CC[C@@](C)([C@H]3CC[C@@](C)([C@@H]4O[C@@H]([C@H]5O[C@](C)(O)[C@H](C)C[C@@H]5C)C[C@@H]4OC4C[C@H](OC)[C@@H](OC)[C@H](C)O4)O3)O2)C[C@H](O)[C@H]1C` (stereo not given in full) as the compound, how does the Potency read?
Answer: The Potency was “inactive”.

Question: `C=C(C)[C@@H]1CC=C(C)CC1` was tested. Which Potency did it give?
Answer: Its Potency is “inactive”.

Question: Which Potency does the source give for `CC(C)c1ccc(S(=O)(=O)O)cc1` here?
Answer: The Potency was “inactive”.

Question: Which Potency does the source give for `CCC(C)(C)OC` here?
Answer: The Potency was “inactive”.

Question: How did the Potency turn out when `N[C@H]1C(O)O[C@H](CO)[C@H](O)[C@@H]1O` (stereo not given in full) was run?
Answer: The Potency was “inactive”.

Question: For `CCCCCCn1c(=O)c2c(ncn2C)n(C)c1=O`, which Potency is on record?
Answer: Its Potency is “inactive”.

Question: How did the Potency turn out when `O=Cc1ccc(O)c(O)c1O` was run?
Answer: The Potency was “inactive”.

Question: For `NC(N)=NCCC[C@H](N)C(=O)O`, which activity, negative = inhibition is on record?
Answer: Its activity, negative = inhibition is 5.24% [at 10.5 µM].

Question: For `CCCCOC(=O)c1ccc(N)cc1`, which Potency is on record?
Answer: The Potency was “inactive”.

Question: With `CN(C)CCCN1c2ccccc2Sc2ccc(C(F)(F)F)cc21` as the compound, how does the Potency read?
Answer: The Potency was “inactive”.

Question: How did the Potency turn out when `Oc1ccccc1F` was run?
Answer: Its Potency is “inactive”.

Question: Which Potency does the source give for `CCCCCCCC(=O)[O-].CCCCCCCC(=O)[O-].[Zn+2]` here?
Answer: Its Potency is “inactive”.

Question: With `O=C1C(N(CO)C(=O)NCO)N(CO)C(=O)N1CO` (stereo not given) as the compound, how does the Potency read?
Answer: The Potency was “inactive”.

Question: For `Cc1c2ccccc2c(C)c2c1ccc1ccccc12`, which Potency is on record?
Answer: Its Potency is “inactive”.

Question: With `[Cl][Nd]([Cl])[Cl]` as the compound, how does the Potency read?
Answer: The Potency was “inactive”.

Question: `CCNC(=O)[C@@H]1CCCN1C(=O)[C@H](CCCN=C(N)N)NC(=O)[C@H](CC(C)C)NC(=O)CNC(=O)[C@H](Cc1ccc(O)cc1)NC(=O)[C@H](CO)NC(=O)[C@H](Cc1c[nH]c2ccccc12)NC(=O)[C@H](Cc1cnc[nH]1)NC(=O)[C@@H]1CCC(=O)N1` ([pGlu]HWSYGLRP-NHEt) was tested. Which Potency did it give?
Answer: Its Potency is “inactive”.

Question: Which Potency does the source give for `CC1(C)[C@H]2CC[C@]1(C)[C@H](O)C2` here?
Answer: Its Potency is “inactive”.

Question: With `C/C=C/C(=O)N(CC)c1ccccc1C` as the compound, how does the Potency read?
Answer: The Potency was “inactive”.

Question: With `CC(=O)NCCCCCC(=O)O` as the compound, how does the Potency read?
Answer: The Potency was “inactive”.

Question: How did the Potency turn out when `Nc1nc(-c2ccc([N+](=O)[O-])cc2)cs1` was run?
Answer: The Potency was “inactive”.
